Test systems include NCI-H23 lung; NCI-H226 lung; NCI-H322M lung; HOP-92 NSCLC; NCI-H522 lung; A549/ATCC NSCLC; 786-0 renal; COLO 205 colon; DU-145 prostate; K-562 leukemia; MALME-3M melanoma; MDA-MB-231 breast; RXF 393 renal; SF-268 CNS; SF-295 CNS; SF-539 CNS; UACC-257 melanoma; NCI-H460 lung; M14 melanoma; HOP-62 NSCLC.
What all share (assay): NCI-60 one-dose screen, 48 h (100 = growth as untreated, 0 = no growth, -100 = all killed)
Conditions in all cases: 10 µM unless noted

The values that follow come from PubChem BioAssay (NCI).

Compounds without any hit were thinned out: in the full panel of roughly 83,000, 20% have a hit.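 Note: values are percent growth. 100 is the growth of untreated cells, values between 100 and 0 indicate rising inhibition; between -100 and 0 indicates cell death.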 Values without a mark were called inactive. Calls of active or inactive are those of the source. How the source made its calls: active means growth percent below 10; inactive means the rest.

Consider `Cc1ccccc1N=C(N)Nc1ccccc1C` (tested in a mixture with another compound), for which the growth in the test on NCI-H23 lung is 94.8%; in the test on NCI-H226 lung, 97.1%; in the test with NCI-H322M lung, 99.4%; in the test with HOP-92 NSCLC it was 76.5%; in the test on NCI-H522 lung, 4.48% (active); in the test with A549/ATCC NSCLC, 74.4%. In addition, the growth was 73.9% with 786-0 renal; 85.5% in the test with COLO 205 colon; 84.3% with DU-145 prostate; 85.8% with K-562 leukemia; 102% in the test with MALME-3M melanoma; 68.5% with MDA-MB-231 breast. Further, the growth in the test with RXF 393 renal was 94.7%; with SF-268 CNS, 72.2%; in the test on SF-295 CNS, 104%; in the test on SF-539 CNS, 72.4%; in the test with UACC-257 melanoma, 97.5%.
In the case of `COC(=O)[C@]1(C)CCC[C@]2(C)c3ccc(C(C)C)cc3C(=O)[C@@H](Br)[C@@H]12`, the growth is 90.3% in the test with NCI-H23 lung; 81.7% in the test on NCI-H226 lung; 118% with NCI-H322M lung; 106% with NCI-H460 lung; 82.6% in the test with HOP-92 NSCLC; 80.8% in the test on NCI-H522 lung. Also, the growth is 90.1% in the test with A549/ATCC NSCLC; 94.8% in the test on 786-0 renal; 106% in the test on COLO 205 colon; 102% with DU-145 prostate; 72.4% in the test with K-562 leukemia; 82.9% with MDA-MB-231 breast. Besides, the growth is 74.2% in the test on RXF 393 renal; 102% in the test on SF-268 CNS; 91.4% in the test on SF-295 CNS; 98.2% in the test on SF-539 CNS; 92.5% with UACC-257 melanoma; 90.6% in the test with M14 melanoma.
In the case of `O=C(CBr)c1ccc(OC(=O)c2ccccc2)cc1`, the growth with NCI-H23 lung is 101%; with NCI-H226 lung, 113%; with NCI-H322M lung it was 134%; in the test with NCI-H460 lung it was 104%; in the test on HOP-92 NSCLC, 88%; in the test with A549/ATCC NSCLC it was 100%. In addition, the growth is 109% in the test with COLO 205 colon; 114% in the test with DU-145 prostate; 89% in the test on K-562 leukemia; 125% in the test on MALME-3M melanoma; 107% in the test on MDA-MB-231 breast; 119% in the test with RXF 393 renal. In addition, the growth in the test on SF-268 CNS was 102%; in the test on SF-295 CNS, 112%; in the test with SF-539 CNS, 102%; in the test with UACC-257 melanoma, 87.9%; in the test on M14 melanoma, 87.4%.
On to `O=C(OC12CC3CC(CC(C3)C1)C2)c1ccc(NCc2cc(O)ccc2O)cc1`, for which the growth was -21.9% (active) with NCI-H23 lung; -63.6% (active) in the test with NCI-H226 lung; 47.6% with NCI-H322M lung; -36.9% (active) with HOP-92 NSCLC; -74.7% (active) in the test on NCI-H522 lung; -21.9% (active) in the test on A549/ATCC NSCLC. In addition, the growth with 786-0 renal is -90% (active); with COLO 205 colon, -71.2% (active); in the test with DU-145 prostate it was 19.9%; in the test with K-562 leukemia, -49.3% (active); in the test on MALME-3M melanoma, -93.5% (active); with MDA-MB-231 breast, -39.8% (active). In addition, the growth in the test with RXF 393 renal was -60.8% (active); with SF-268 CNS, -6.88% (active); in the test on SF-295 CNS, -14.7% (active); with SF-539 CNS, -95.6% (active); in the test with UACC-257 melanoma, 5.57% (active).
As to `CCCCCC/C=C1\CCC(CN2CCCC2)C1=O` (stereo unspecified), the growth with NCI-H23 lung is 99.9%; in the test with NCI-H226 lung, 95.5%; in the test with NCI-H322M lung it was 106%; in the test on HOP-92 NSCLC, 90.5%; in the test with NCI-H522 lung, 93.5%; in the test on A549/ATCC NSCLC, 93%. Moreover, the growth is 77.4% in the test on 786-0 renal; 107% in the test with DU-145 prostate; 57.3% with K-562 leukemia; 119% with MALME-3M melanoma; 102% in the test on MDA-MB-231 breast; 95.6% in the test with RXF 393 renal. In addition, the growth in the test with SF-268 CNS was 102%; in the test on SF-295 CNS it was 111%; in the test on SF-539 CNS, 114%; with UACC-257 melanoma, 92.1%; with M14 melanoma it was 93.3%.
For the molecule `CC(C)=C1C=C2CC[C@@H]3[C@](C)(CCC[C@@]3(C)C(=O)O)[C@H]2CC1`, the growth in the test on NCI-H23 lung is 101%; with NCI-H226 lung, 103%; with NCI-H322M lung it was 94.8%; with NCI-H460 lung it was 106%; with HOP-92 NSCLC, 97.2%; in the test on NCI-H522 lung, 96.2%. Besides, the growth in the test on 786-0 renal is 95.9%; with COLO 205 colon it was 107%; in the test with DU-145 prostate, 105%; with K-562 leukemia it was 84.3%; with MALME-3M melanoma, 91.3%; with MDA-MB-231 breast, 99.6%. The growth with RXF 393 renal is 112%; in the test on SF-268 CNS it was 97%; with SF-295 CNS, 95.8%; in the test with SF-539 CNS it was 97.5%; in the test with M14 melanoma, 100%.
Consider `O=C(c1ccccc1)c1cc2ccccc2oc1=O`, for which the growth in the test on NCI-H23 lung is 94.5%; in the test with NCI-H226 lung, 86.3%; in the test on HOP-62 NSCLC it was 88.6%; in the test with NCI-H460 lung, 117%; in the test with NCI-H522 lung, 95%; with A549/ATCC NSCLC, 95.9%. In addition, the growth with 786-0 renal was 102%; in the test on COLO 205 colon it was 119%; in the test on DU-145 prostate, 114%; with K-562 leukemia it was 111%; in the test on MALME-3M melanoma, 90.4%; with MDA-MB-231 breast, 79.5%. For the same molecule, the growth is 90% with RXF 393 renal; 101% in the test on SF-268 CNS; 113% in the test with SF-295 CNS; 116% in the test on SF-539 CNS; 96.9% with UACC-257 melanoma; 104% with M14 melanoma.
In the case of `CCCCN(CCCC)CCCCCCCCCCO`, the growth in the test on NCI-H23 lung was 97%; with NCI-H226 lung it was 105%; in the test with HOP-62 NSCLC it was 104%; in the test on NCI-H460 lung it was 110%; with HOP-92 NSCLC it was 129%; in the test with NCI-H522 lung, 75.9%. The growth with A549/ATCC NSCLC was 115%; with 786-0 renal, 92.1%; in the test on COLO 205 colon, 106%; in the test on DU-145 prostate, 111%; with K-562 leukemia, 93.9%; with MDA-MB-231 breast it was 120%. The growth is 106% with RXF 393 renal; 109% with SF-268 CNS; 105% in the test on SF-539 CNS; 106% in the test with UACC-257 melanoma; 93% in the test with M14 melanoma.
As to `OC(Cc1cc(CC(O)(C(F)(F)F)C(F)(F)F)nc(CC(O)(C(F)(F)F)C(F)(F)F)c1)(C(F)(F)F)C(F)(F)F`, the growth was -5.07% (active) in the test on NCI-H23 lung; 11.6% with NCI-H226 lung; 13.3% in the test with NCI-H322M lung; 0.458% (active) with NCI-H460 lung; -27.9% (active) with HOP-92 NSCLC; -18.6% (active) with NCI-H522 lung. Further, the growth with A549/ATCC NSCLC was 3.09% (active); with 786-0 renal it was 1.13% (active); with COLO 205 colon, -92.6% (active); with DU-145 prostate, 24.9%; in the test with K-562 leukemia, 9.94% (active); in the test with MDA-MB-231 breast, -45.6% (active). Further, the growth in the test on RXF 393 renal is -17.2% (active); with SF-268 CNS, 12.9%; with SF-295 CNS it was -8.82% (active); with SF-539 CNS, -1.21% (active); with UACC-257 melanoma, -28.3% (active); in the test with M14 melanoma it was 13.7%.
